This passage reports growth inhibition results from PubChem BioAssay (NCI).

The nature of experiment [1]: NCI Yeast Anticancer Drug Screen. Data for the rad50 strain (AID 155).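 Further: 0% = growth of vehicle-only cultures of the same strain.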 The settings on record: S. cerevisiae rad50 strain growth inhibition, hits give high values. Summed up: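 Genetically altered yeast (DNA repair pathway); compound treatment; growth inhibition vs vehicle ctrl.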
The nature of experiment [2]: NCI Yeast Anticancer Drug Screen. Data for the mec2-1 strain (AID 157). To be noted: S. cerevisiae mec2-1 strain, hits give high values. Summed up: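 Mutant yeast (mec2-1) grown with compound; growth inhibition relative to vehicle control reported.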
The nature of experiment [3]: NCI Yeast Anticancer Drug Screen. Data for the sgs1 mgt1 strain (AID 161).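 Further: 0% = growth of cultures given vehicle only.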 The settings on record: S. cerevisiae sgs1 mgt1 strain, hits give high values. The gist of the method: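 Growth of a repair-deficient yeast mutant was monitored after compound treatment and expressed as inhibition relative to vehicle-treated cultures.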
Experiment [4] can be described thus: NCI Yeast Anticancer Drug Screen. Data for the cln2 rad14 strain (AID 165).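 Further: 0% = growth equal to vehicle treated cultures.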 To be noted: S. cerevisiae cln2 rad14 strain, hits give high values. The gist of the method: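 Readout is yeast growth inhibition versus vehicle-treated controls, using a strain with cln2 and rad14 alterations exposed to compound.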
The nature of experiment [5]: NCI Yeast Anticancer Drug Screen. Data for the bub3 strain (AID 167). To be noted: S. cerevisiae bub3 mutant strain, hits give high values. Summed up:
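Yeast carrying a defined mutation is treated with each compound, and growth is compared with that of vehicle-exposed cells to give inhibition.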

A short description of experiment [6]: NCI Yeast Anticancer Drug Screen. Data for the mlh1 rad18 strain (AID 175). The settings on record: S. cerevisiae mlh1 rad18 strain growth inhibition, hits give high values. Summed up:
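Genetically defined yeast (DNA repair-deficient) exposed to compounds; growth inhibition determined relative to vehicle.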

Where [7] appears, read: at 5.0 µM (retest, dose inferred, filed as 0.5).
Where [8] appears, read: at 50.0 µM (retest, dose inferred, filed as 5.0).

The panel holds about 79,000 compounds, 15% with a hit somewhere; the sample as a whole holds those more often. Unmarked numbers belong to inactive results. Active and inactive are the calls of the source. No stated cut-off is given here; in the data, active means growth inhibition above about 70%; inactive means the rest.

Regarding `O=C(N/N=C(/CCN1CCCC1)CC(c1ccccc1)c1c(O)c2ccccc2oc1=O)c1ccncc1` (configuration not stated), the growth inhibition in experiment [1] (setting [7]) was 15%; in experiment [1] (setting [8]), 15%; in experiment [1] (at 50.0 µM), 83.3% (active); in experiment [2] (setting [7]), -4%; in experiment [2] (setting [8]), -4%; in experiment [2] (at 50.0 µM), 80% (active). The growth inhibition in experiment [3] (setting [7]) was -1%; in experiment [3] (setting [8]) it was -1%; in experiment [3] (at 50.0 µM) it was 85.1% (active); in experiment [4] (setting [7]), -1%; in experiment [4] (setting [8]), -1%; in experiment [4] (at 50.0 µM) it was 82.3% (active). Further, the growth inhibition in experiment [5] (setting [7]) was 0%; in experiment [5] (setting [8]) it was 0%; in experiment [5] (at 50.0 µM), 81.3% (active); in experiment [6] (setting [7]) it was 14%; in experiment [6] (setting [8]), 14%; in experiment [6] (at 50.0 µM), 81.2% (active).
With `C/C(=C\c1ccc(Cl)c(Cl)c1)[N+](=O)[O-]`, the growth inhibition in experiment [1] (setting [7]) is 82% (active); in experiment [1] (setting [8]) it was 98% (active); in experiment [1] (at 50.0 µM) it was 0%; in experiment [2] (setting [7]), 12%; in experiment [2] (setting [8]), 92% (active); in experiment [2] (at 50.0 µM) it was -9.75%. In addition, the growth inhibition is 27% in experiment [3] (setting [7]); 100% (active) in experiment [3] (setting [8]); 21% in experiment [3] (at 50.0 µM); 5% in experiment [4] (setting [7]); 59% in experiment [4] (setting [8]); -14.3% in experiment [4] (at 50.0 µM). The growth inhibition is 14% in experiment [5] (setting [7]); 98% (active) in experiment [5] (setting [8]); -4.85% in experiment [5] (at 50.0 µM); 8% in experiment [6] (setting [7]); 54% in experiment [6] (setting [8]); 23.1% in experiment [6] (at 50.0 µM).
With `Clc1ccc2c(c1)C(c1ccccc1Cl)=NCC(SCCN1CCOCC1)=N2`, the growth inhibition in experiment [1] (setting [7]) was 56%; in experiment [1] (setting [8]), 94% (active); in experiment [1] (at 50.0 µM), 96.8% (active); in experiment [2] (setting [7]), 29%; in experiment [2] (setting [8]), 92% (active); in experiment [2] (at 50.0 µM) it was 93.6% (active). Besides, the growth inhibition is 63% in experiment [3] (setting [7]); 98% (active) in experiment [3] (setting [8]); 89.7% (active) in experiment [3] (at 50.0 µM); 45% in experiment [4] (setting [7]); 81% (active) in experiment [4] (setting [8]); 82% (active) in experiment [4] (at 50.0 µM). Moreover, the growth inhibition in experiment [5] (setting [7]) is 48%; in experiment [5] (setting [8]) it was 93% (active); in experiment [5] (at 50.0 µM) it was 95.6% (active); in experiment [6] (setting [7]), 52%; in experiment [6] (setting [8]), 95% (active); in experiment [6] (at 50.0 µM), 91.5% (active).
As for `O=C(C[n+]1ccccc1)C1CCc2ccccc2C1` (configuration not stated), the growth inhibition in experiment [1] (setting [7]) is -3%; in experiment [1] (setting [8]), -4%; in experiment [1] (at 50.0 µM), 9.25%; in experiment [2] (setting [7]), 0%; in experiment [2] (setting [8]), -2%; in experiment [2] (at 50.0 µM), 5.7%. Moreover, the growth inhibition in experiment [3] (setting [7]) was -1%; in experiment [3] (setting [8]), 0%; in experiment [3] (at 50.0 µM), -1.5%; in experiment [4] (setting [7]) it was 0%; in experiment [4] (setting [8]) it was -5%; in experiment [4] (at 50.0 µM), 39%. The growth inhibition in experiment [5] (setting [7]) is -2%; in experiment [5] (setting [8]) it was -3%; in experiment [5] (at 50.0 µM) it was -21.1%; in experiment [6] (setting [7]) it was -6%; in experiment [6] (setting [8]), -6%; in experiment [6] (at 50.0 µM), 3.2%.
With `CC(=O)c1ccc([As]=O)cc1` (configuration not stated), the growth inhibition in experiment [1] (setting [7]) is 16%; in experiment [1] (setting [8]) it was 100% (active); in experiment [1] (at 50.0 µM), 99.8% (active); in experiment [2] (setting [7]) it was 19%; in experiment [2] (setting [8]), 100% (active); in experiment [2] (at 50.0 µM) it was 99.8% (active). Also, the growth inhibition is 13% in experiment [3] (setting [7]); 99% (active) in experiment [3] (setting [8]); 99.8% (active) in experiment [3] (at 50.0 µM); -9% in experiment [4] (setting [7]); 99% (active) in experiment [4] (setting [8]); 99.4% (active) in experiment [4] (at 50.0 µM). In addition, the growth inhibition in experiment [5] (setting [7]) was -8%; in experiment [5] (setting [8]), 100% (active); in experiment [5] (at 50.0 µM) it was 99.5% (active); in experiment [6] (setting [7]), 14%; in experiment [6] (setting [8]), 100% (active); in experiment [6] (at 50.0 µM), 99.5% (active).
In the case of `O=C1C=C(Cl)C(=O)C(Cl)=C1`, the growth inhibition was 15% in experiment [1] (setting [7]); 99% (active) in experiment [1] (setting [8]); 99.4% (active) in experiment [1] (at 50.0 µM); 23% in experiment [2] (setting [7]); 99% (active) in experiment [2] (setting [8]); 99.3% (active) in experiment [2] (at 50.0 µM). The growth inhibition in experiment [3] (setting [7]) was 7%; in experiment [3] (setting [8]), 99% (active); in experiment [3] (at 50.0 µM), 99.5% (active); in experiment [4] (setting [7]) it was 0%; in experiment [4] (setting [8]), 95% (active); in experiment [4] (at 50.0 µM), 91.5% (active). Moreover, the growth inhibition in experiment [5] (setting [7]) is 10%; in experiment [5] (setting [8]) it was 99% (active); in experiment [5] (at 50.0 µM), 99.3% (active); in experiment [6] (setting [7]) it was 20%; in experiment [6] (setting [8]), 99% (active); in experiment [6] (at 50.0 µM), 99.4% (active).
`ClC1=C(Cl)C2(Cl)C(Cl)CC1(Cl)C2(Cl)Cl` (configuration not stated): the growth inhibition in experiment [1] (setting [7]) is 0%; in experiment [1] (setting [8]) it was -1%; in experiment [1] (at 50.0 µM), 62%; in experiment [2] (setting [7]) it was -5%; in experiment [2] (setting [8]) it was -1%; in experiment [2] (at 50.0 µM), 40.5%. Moreover, the growth inhibition in experiment [3] (setting [7]) was -3%; in experiment [3] (setting [8]), -24%; in experiment [3] (at 50.0 µM), 68.5%; in experiment [4] (setting [7]), 0%; in experiment [4] (setting [8]), -9%; in experiment [4] (at 50.0 µM), 70.2% (active). Further, the growth inhibition is 0% in experiment [5] (setting [7]); 2% in experiment [5] (setting [8]); 1.4% in experiment [5] (at 50.0 µM); 14% in experiment [6] (setting [7]); 2% in experiment [6] (setting [8]); 83.7% (active) in experiment [6] (at 50.0 µM).
Take `OC(CN(CCCl)CCCl)C(O)C(O)C(O)CN(CCCl)CCCl` (configuration not stated): the growth inhibition was 6% in experiment [1] (setting [7]); 81% (active) in experiment [1] (setting [8]); 77.6% (active) in experiment [1] (at 50.0 µM); 9% in experiment [2] (setting [7]); 59% in experiment [2] (setting [8]); 24% in experiment [2] (at 50.0 µM). The growth inhibition in experiment [3] (setting [7]) is -4%; in experiment [3] (setting [8]) it was 33%; in experiment [3] (at 50.0 µM) it was 30.2%; in experiment [4] (setting [7]) it was -6%; in experiment [4] (setting [8]), 50%; in experiment [4] (at 50.0 µM), 82.1% (active). Also, the growth inhibition is -7% in experiment [5] (setting [7]); 11% in experiment [5] (setting [8]); -12.1% in experiment [5] (at 50.0 µM); 35% in experiment [6] (setting [7]); 95% (active) in experiment [6] (setting [8]); 82.1% (active) in experiment [6] (at 50.0 µM).
Consider `S=c1sc(-c2ccccc2)c[se]1`, for which the growth inhibition in experiment [1] (setting [7]) is -1%; in experiment [1] (setting [8]), 42%; in experiment [1] (at 50.0 µM), 67%; in experiment [2] (setting [7]), 2%; in experiment [2] (setting [8]) it was 28%; in experiment [2] (at 50.0 µM), 21.6%. Further, the growth inhibition was -2% in experiment [3] (setting [7]); 34% in experiment [3] (setting [8]); 46.4% in experiment [3] (at 50.0 µM); -1% in experiment [4] (setting [7]); 13% in experiment [4] (setting [8]); 88.5% (active) in experiment [4] (at 50.0 µM). The growth inhibition in experiment [5] (setting [7]) was -1%; in experiment [5] (setting [8]), 17%; in experiment [5] (at 50.0 µM), 35.1%; in experiment [6] (setting [7]) it was -5%; in experiment [6] (setting [8]), 41%; in experiment [6] (at 50.0 µM), 32.9%.
On to `C[N+](C)(C)CC1CCCC(C[N+](C)(C)C)C1O` (configuration not stated), for which the growth inhibition in experiment [1] (setting [7]) was 2%; in experiment [1] (setting [8]) it was 65%; in experiment [1] (at 50.0 µM), 92.3% (active); in experiment [2] (setting [7]), -3%; in experiment [2] (setting [8]), 46%; in experiment [2] (at 50.0 µM), 43.4%. For the same molecule, the growth inhibition is 0% in experiment [3] (setting [7]); 81% (active) in experiment [3] (setting [8]); 76% (active) in experiment [3] (at 50.0 µM); -5% in experiment [4] (setting [7]); 39% in experiment [4] (setting [8]); 6.5% in experiment [4] (at 50.0 µM). Moreover, the growth inhibition in experiment [5] (setting [7]) is -4%; in experiment [5] (setting [8]), 70% (active); in experiment [5] (at 50.0 µM) it was 67.7%.
